Shown are actives, neighbours in structure and some others; about 17% of the full set was active somewhere.
DT40 TDP1 no CPT: qHTS for Inhibitors of human tyrosyl-DNA phosphodiesterase 1 (TDP1): qHTS in cells in absence of CPT; DT40 Tdp1-/- hTDP1 cells, no CPT, ATP luminescence, 48 h; AID 686978, 2013; Potency, µM (doses to about 46.2 µM), without a hit: at the highest dose activity change, negative = growth inhibition, hits mostly inhibitors; 15% of 420,000 active; note: % is set by controls: 0 for no effect and ±100 for the full control effect; nearly all actives have a fitted effect of over 55% in size
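Luminescent ATP content (CellTiter-Glo) served as the growth readout. Knockout chicken DT40 cells expressing human TDP1 were exposed to compounds without camptothecin for a minimum 48 hr at 37 °C.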
TDP1 block: blocks human tyrosyl-DNA phosphodiesterase 1; Q9NUW8; recombinant TDP1, AlphaScreen DNA substrate cleavage; Potency, µM (series often up to 130 µM), without a hit: top-dose activity change, negative = inhibition, hits mostly inhibitors; 0.28% of 350,000 active; AID 485290; note: % is set by controls: 0 for no effect and ±100 for the full control effect; nearly all actives have a fitted effect of over 40% in size
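Tdp1 1 nM final; 15 min RT w/ cpd; substrate 15 nM, 5 min; beads 10 ug/ml, 10 min; AlphaScreen read. Neg ctrl: no enzyme.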
ClpP mod: qHTS Assay for Activators of ClpP; purified B. subtilis ClpP, FRET peptide cleavage, 20 min; Potency, µM (series often up to 57.5 µM), inactives show at the top dose activity change, negative = active; 1.9% of 340,000 active; active = well fitted falling curve with a large enough effect; inconclusive = small, poorly fitted or top-dose-only effect; inactive = no such curve, though single readings can be large or run the other way; note: the source files actives as falling curves though it sought activators and does not explain the sign; nearly all actives have a fitted effect of over 65% in size
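Buffer: 100 mM Tris/HCl pH8, 100 mM KCl, 0.05% low protease BSA, 2.5% glycerol, 0.01% Tween-20. ClpP 10 microg/mL final; 20 min RT; delta FRET normalized to ADEP and DMSO controls.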
DT40 TDP1 CPT: growth inhibition of DT40 Tdp1-/-;hTDP1 cells with camptothecin (screen for TDP1 inhibitors). chicken DT40 Tdp1-/-;hTDP1 cells + 20 nM CPT, ATP luminescence, 48 h. Potency, µM (top dose mostly 46.2 µM), for inactives: top-dose activity change, negative = growth inhibition, actives largely listed as inhibitors. 12% of 420,000 active; note: % is set by controls: 0 for no effect and ±100 for the full control effect; nearly all actives have a fitted effect of over 55% in size
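Chicken DT40 Tdp1-/- cells complemented with human TDP1, 400 cells/well, exposed to compounds plus 20 nM camptothecin for at least 48 h at 37 C; viability read as ATP content by CellTiter-Glo luminescence.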
* hit, by the source's call; [ ] = remark or other dose. Unless noted, calls come from the whole dose curve; as a rule, active = well fitted curve in the direction sought with a large enough effect; inconclusive = small, poorly fitted or top-dose-only effect, or another doubt; inactive = no such curve, though single readings can be large; an effect the other way counts as inactive or inconclusive. Potency is the fitted concentration of half-maximal effect.

Screening CCCCNC(=O)c1onc(CS(=O)(=O)c2ccccn2)c1C(=O)NCCCC returned DT40 TDP1 no CPT -13%, TDP1 block -2%, ClpP mod -1% and DT40 TDP1 CPT -1%.
CCOC(=O)c1nnc(-c2ccccc2)nc1Sc1c(Cl)cccc1Cl was read as DT40 TDP1 no CPT 16µM*, TDP1 block 8%, ClpP mod 1% and DT40 TDP1 CPT 21µM*.
COC(=O)c1ccc(/C=C2/SC(=S)N(CCC(=O)N3CCOCC3)C2=O)cc1 was read as DT40 TDP1 no CPT 18µM* and DT40 TDP1 CPT 16µM*.
COCCN(Cc1cc2cc(C)ccc2nc1Cl)C(=O)Nc1ccccc1OC was read as DT40 TDP1 no CPT 16µM*, TDP1 block 0%, ClpP mod 2% and DT40 TDP1 CPT 16µM*.
Screening O=C(NCc1ccncc1)c1ccc(N2CCCC2)c([N+](=O)[O-])c1 returned DT40 TDP1 no CPT 18µM*, TDP1 block 3% and DT40 TDP1 CPT inconclusive.
`CC#CC(=O)N1CCCC(Cc2cccc(OC)c2)(C(=O)OCC)C1` (stereo unspecified) gave DT40 TDP1 no CPT -3%, ClpP mod 1% and DT40 TDP1 CPT -9%.
COc1cccc(CNC(=O)c2c(C)nn(-c3cccc(C)c3)c2-n2cccc2)c1 was read as DT40 TDP1 no CPT 15µM*, TDP1 block -5%, ClpP mod 1% and DT40 TDP1 CPT inconclusive.
CCCCc1c(C)nc2ccc(C)cc2c1SCCC(=O)O was read as DT40 TDP1 no CPT 9.2µM*, TDP1 block 5% and DT40 TDP1 CPT inconclusive.
For O=C(CCc1ccccc1)N/N=C\c1cc2c(cc1Br)OCO2 the results were DT40 TDP1 no CPT inconclusive, TDP1 block 4%[56.1 µM], ClpP mod -4% and DT40 TDP1 CPT inconclusive.
For O=C1NC(c2ccco2)Nc2sc3c(c21)CCN(Cc1ccccc1)C3 (stereo unspecified) the results were DT40 TDP1 no CPT 16µM*, TDP1 block -1%, ClpP mod 4% and DT40 TDP1 CPT 23µM*.
For COc1cccc(-c2nn(-c3ccc(C)cc3)cc2C(=O)N2CCc3cc(OC)c(OC)cc3C2)c1 the results were DT40 TDP1 no CPT inconclusive, ClpP mod -20% and DT40 TDP1 CPT 18µM*.
For CC(C)C[C@H](N)c1nnc(S(=O)(=O)Cc2ccc(F)cc2)o1 the results were DT40 TDP1 no CPT 2.1µM*, TDP1 block 10%, ClpP mod -3% and DT40 TDP1 CPT 1.3µM*.
`c1ccc(COc2cccc(-c3cc4nc(NCCCn5ccnc5)ccn4n3)c2)cc1` gave DT40 TDP1 no CPT 15µM*, ClpP mod 4% and DT40 TDP1 CPT inconclusive.
Screening CCC1CCCCN1C(=O)CSc1nc2c([nH]c3ccccc32)c(=O)n1-c1cccc(OC)c1 (stereo unspecified) returned DT40 TDP1 no CPT 26µM*, TDP1 block 2%, ClpP mod inconclusive and DT40 TDP1 CPT inconclusive.
Cc1ccc(CNC(=O)c2ccc(N3CCC4(CC3)CC(c3cccc(Br)c3)=NO4)c([N+](=O)[O-])c2)cc1 was read as DT40 TDP1 no CPT inconclusive, TDP1 block 0%, ClpP mod -1% and DT40 TDP1 CPT 10µM*.
Screening COCCNC(=O)CCCn1c(SCC(=O)NCc2ccc(C)cc2)nc2c(sc3ccccc32)c1=O returned DT40 TDP1 no CPT -4%, TDP1 block 5%, ClpP mod -7% and DT40 TDP1 CPT -19%.
`CCOc1ccc(CNC(=O)c2cnc3sc(N(CC)CC)nn3c2=O)cc1` gave DT40 TDP1 no CPT inconclusive, TDP1 block 7%, ClpP mod 1% and DT40 TDP1 CPT inconclusive.
`CCCC(c1nnnn1CS(=O)(=O)c1ccc(C)cc1)N1CCN(C2CCCC2)CC1` (stereo unspecified) gave DT40 TDP1 no CPT -20% and DT40 TDP1 CPT -4%.
`Cc1cc(C)n(-c2nc3ccccc3nc2N2CCN(S(=O)(=O)c3ccc(F)c(C)c3)CC2)n1` gave DT40 TDP1 no CPT inconclusive, TDP1 block 3%, ClpP mod 0% and DT40 TDP1 CPT 23µM*.
For O=C(Nc1ccc(Cl)cc1)Nc1ccc2c(c1)N1CCN=C1S2 the results were DT40 TDP1 no CPT 21µM*, TDP1 block 3%, ClpP mod -5% and DT40 TDP1 CPT 23µM*.
O=C(CN1CCC2(CC1)OCCO2)c1ccc2cc[nH]c2c1 was read as DT40 TDP1 no CPT -1%, TDP1 block -4%, ClpP mod 32µM* and DT40 TDP1 CPT inconclusive.
For CC(C)OC(=O)c1ccc2nc3ccccc3nc2c1 the results were DT40 TDP1 no CPT inconclusive, ClpP mod 1% and DT40 TDP1 CPT 1%.
Screening O=C(c1ccc(CS(=O)c2ccc(F)cc2)o1)N1CCN(C2CCCCC2)CC1 (stereo unspecified) returned DT40 TDP1 no CPT 0%, TDP1 block 1%, ClpP mod 1% and DT40 TDP1 CPT -3%.
For Cc1[nH]c2ccccc2c1/C=C/c1cnc2ccccc2n1 the results were DT40 TDP1 no CPT 13µM*, ClpP mod -9% and DT40 TDP1 CPT inconclusive.
Screening COc1ccc(C(=O)/C=C/c2ccc(O)cc2)c2c1CC(O)C(C)(C)O2 (stereo unspecified) returned DT40 TDP1 no CPT 16µM*, TDP1 block 5%, ClpP mod 0% and DT40 TDP1 CPT inconclusive.
`O=C1[C@H](Cc2ccccc2)NC/C=C\C[C@@H](c2ccc(Cl)cc2)N1Cc1ccccc1` gave DT40 TDP1 no CPT 11µM*, ClpP mod 2% and DT40 TDP1 CPT 13µM*.
Screening Cc1sc(NC(=O)c2ccco2)c(CN2CCN(c3ccccc3)CC2)c1C returned DT40 TDP1 no CPT 10µM*, TDP1 block 1%, ClpP mod inconclusive and DT40 TDP1 CPT 15µM*.
Cn1c(=O)c2c(SCC(=O)NCc3ccco3)nc(-c3ccccc3)nc2n(C)c1=O was read as DT40 TDP1 no CPT -14%, TDP1 block 0%, ClpP mod 0% and DT40 TDP1 CPT 4%.
For Cc1nc2c(=O)n(C)c(=O)n(C)c2nc1Cl the results were DT40 TDP1 no CPT 1.2µM*, TDP1 block 3%, ClpP mod 0% and DT40 TDP1 CPT 0.58µM*.
C[C@@H](C(=O)NCc1ccccn1)[C@@H]1C[C@@]1(C)[C@@H](NC(=O)OCc1ccccc1)c1ccccc1 was read as DT40 TDP1 no CPT 13µM*, TDP1 block -1%, ClpP mod 0% and DT40 TDP1 CPT 23µM*.
For Cc1cccc(C)c1NC(=O)Cn1c(=O)n(Cc2ccc(C(=O)NCc3ccco3)cc2)c(=O)c2sccc21 the results were DT40 TDP1 no CPT 23µM*, ClpP mod 5% and DT40 TDP1 CPT 21µM*.

Compound activity deposited in PubChem by National Center for Advancing Translational Sciences (NCATS).
